Experimental data from PubChem BioAssay (Tox21).
Results filed as inconclusive are left out. Entries that show only a call come without a potency. Activity calls are given as the source filed them. The call rests on the fitted dose curve.

assay: qHTS assay for small molecule agonists of the antioxidant response element (ARE) signaling pathway - cell viability counter screen (AID 743203); conditions: ARE-bla HepG2 viability, CellTiter-Glo luminescence, 16 h; series mostly up to 73.3 µM; further: nearly all actives have a fitted effect of over 55% in size
Source text: National Center for Advancing Translational Sciences [NCATS]
NIH Chemical Genomics Center [NCGC]
U.S. Environmental Protection Agency [EPA]
National Institutes of Environmental Health Sciences [NIEHS]
National Toxicology Program [NTP]
U.S. Food and Drug Administration [FDA]
Oxidative stress has been implicated in the pathogenesis of a variety of diseases ranging from cancer to neurodegeneration. The antioxidant response element (ARE) signaling pathway plays an important role in the amelioration of oxidative stress. The CellSensor ARE-bla HepG2 cell line (Invitrogen) can be used for analyzing the Nrf2/antioxidant response signaling pathway. Nrf2 (NF-E2-related factor 2) and Nrf1 are transcription factors that bind to AREs and activate these genes. The CellSensor ARE-bla Hep G2 cell line contains a beta-lactamase reporter gene under control of the Antioxidant Response Element (ARE) stably integrated into HepG2 cells. The activation of the report gene under culture conditions can be detected by fluorescence intensity. This cell line has been used to screen the Tox21 10K compound library to identify agonists that induce oxidative stress. The cytotoxicity of the Tox21 compound library against the ARE-bla cell line was tested in parallel by measuring the cell viability using CellTiter-Glo assay (Promega, Madison, WI) in the same wells.
Tox21 Assay Protocol Summary:
ARE-bla HepG2 cells were dispensed at 2,000 cells/5 ul/well in 1536-well white wall/solid bottom plates using a Multidrop Combi (ThermoFisher Scientific, Waltham, MA) dispenser. After the assay plates were incubated at 37C/5% CO2 for 5 hrs, 23 nL of compounds dissolved in DMSO, positive controls or DMSO only was transferred to the assay plate by a pintool work station (Kalypsys, San Diego, CA). The plates were incubated at 37C/5% CO2 for 16 hrs, followed by addition of 4 ul/well of CellTiter-Glo reagent into the assay plates using a Flying Reagent Dispenser (Aurora Discovery, San Diego, CA). After 30 min incubation at room temperature, the luminescence intensity in the assay plates was measured using a ViewLux (PerkinElmer, Shelton, CT) plate reader.
Potency means the concentration at half of the fitted maximal effect.

Row | Structure (SMILES) | Potency
1 | COc1ncc(F)c2nc(S(=O)(=O)Nc3c(F)cccc3F)nn12 | inactive
2 | CCCCC(=O)Cl | inactive
3 | CCC(Cl)[N+](=O)[O-] (stereo not given) | inactive
4 | CCC(C)n1c(=O)[nH]c(C)c(Br)c1=O (stereo not given) | inactive
5 | O=C(O)c1ccc2[nH]cc(CCCCN3CC=C(c4ccccc4)CC3)c2c1 | inactive
6 | CC(C)CC(N(C)C)C1(c2ccc(Cl)cc2)CCC1 (stereo not given) | inactive
7 | [O]=[Cd] | inactive
8 | NC(=O)c1cc([N+](=O)[O-])cc([N+](=O)[O-])c1 | inactive
9 | O=[N+]([O-])c1ccc(CBr)cc1 | inactive
10 | Cc1ncc(CNC(=O)N(CCCl)N=O)c(N)n1 | inactive
11 | C(CCOCC1CO1)COCC1CO1 (stereo not given) | inactive
12 | ClCC(Cl)(Cl)Cl | inactive
13 | CS(=O)(=O)c1cc(C(F)(F)F)ccc1C(=O)c1cnoc1C1CC1 | inactive
14 | C=CC1CC=CCC1 (stereo not given) | inactive
15 | CC(=O)[C@H]1CC[C@H]2[C@@H]3CC[C@H]4C[C@H](O)CC[C@]4(C)[C@H]3C(=O)C[C@]12C | inactive
16 | COP(=S)(OC)Oc1c(Cl)cc(C)cc1Cl | inactive
17 | CCOc1nc(C(Cl)(Cl)Cl)ns1 | inactive
18 | CCCCc1c(C)nc(NCC)[nH]c1=O | inactive
19 | CCCSC(=O)Cl | inactive
20 | O=[N+]([O-])c1ccc2c3c(cccc13)CC2 | inactive

Row | Structure (SMILES) | Potency
21 | COc1cc2c(cc1OC)[C@@]13CCN4CC5=CCO[C@H]6CC(=O)N2[C@H]1[C@H]6[C@H]5C[C@H]43 | inactive
22 | CC1COC2(c3ccccc3Cl)c3cc(Cl)ccc3NC(=O)CN12 (stereo not given) | inactive
23 | CCCCOC(=O)c1ccccc1C(=O)O | inactive
24 | COC(=O)C(c1ccccc1)C1CCCCN1 (stereo not given) | inactive
25 | OCCSCSCCO | inactive
26 | CC(C)(C)NCC(O)c1cc(Cl)c(N)c(Cl)c1 (stereo not given) | inactive
27 | N#Cc1c(Cl)cccc1Cl | inactive
28 | c1cc2c(c(N3CCNCC3)c1)OCCO2 | inactive
29 | CC(C)[N+](=O)[O-] | inactive
30 | N#CCNCC#N | inactive
31 | CCOC(=O)C(c1c(O)c2ccccc2oc1=O)c1c(O)c2ccccc2oc1=O | inactive
32 | CCc1cc2c(s1)-n1c(C)nnc1CN=C2c1ccccc1Cl | inactive
33 | O=C1CN=C(c2ccccc2)c2cc([N+](=O)[O-])ccc2N1 | inactive
34 | CN1C(=S)CN=C(c2ccccc2)c2cc(Cl)ccc21 | inactive
35 | OC(Cn1cncn1)(c1ccc(F)cc1)c1ccccc1F (stereo not given) | inactive
36 | CCSC(=O)N(CC)C1CCCCC1 | inactive
37 | COc1cccc2c1cc([N+](=O)[O-])c1c(C(=O)O)cc3c(c12)OCO3 | 17.2 µM (active)
38 | C[C@]1(O)CC[C@H]2[C@@H]3CCC4=CC(=O)CC[C@]4(C)[C@@]3(F)[C@@H](O)C[C@@]21C | inactive
39 | N#CCBr | inactive
40 | C#C[C@]1(O)C=C[C@H]2[C@@H]3CCC4=CC(=O)CC[C@@H]4[C@H]3CC[C@@]21CC | inactive
